# Laboratory results reported in PMC4336329 (PLoS ONE, 2015).
# Out of some 310,000 compounds screened, about 14,000 (4.5%) showed an effect of 50% or more. The effect is printed as a negative number. The entries come from a sample that favours strong results as a whole.
# Molecular target: human ether-à-go-go-related gene (hERG) potassium channel (human, UniProt Q12809)
# Test: primary screen, population patch clamp on CHO cells stably expressing hERG; higher = less effect of the substance
# 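Note: peak tail current of the secondary pulse compared with the same well before compound.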
# Chain of human ether-à-go-go-related gene (hERG) potassium channel (Q12809 whole entry, looked up): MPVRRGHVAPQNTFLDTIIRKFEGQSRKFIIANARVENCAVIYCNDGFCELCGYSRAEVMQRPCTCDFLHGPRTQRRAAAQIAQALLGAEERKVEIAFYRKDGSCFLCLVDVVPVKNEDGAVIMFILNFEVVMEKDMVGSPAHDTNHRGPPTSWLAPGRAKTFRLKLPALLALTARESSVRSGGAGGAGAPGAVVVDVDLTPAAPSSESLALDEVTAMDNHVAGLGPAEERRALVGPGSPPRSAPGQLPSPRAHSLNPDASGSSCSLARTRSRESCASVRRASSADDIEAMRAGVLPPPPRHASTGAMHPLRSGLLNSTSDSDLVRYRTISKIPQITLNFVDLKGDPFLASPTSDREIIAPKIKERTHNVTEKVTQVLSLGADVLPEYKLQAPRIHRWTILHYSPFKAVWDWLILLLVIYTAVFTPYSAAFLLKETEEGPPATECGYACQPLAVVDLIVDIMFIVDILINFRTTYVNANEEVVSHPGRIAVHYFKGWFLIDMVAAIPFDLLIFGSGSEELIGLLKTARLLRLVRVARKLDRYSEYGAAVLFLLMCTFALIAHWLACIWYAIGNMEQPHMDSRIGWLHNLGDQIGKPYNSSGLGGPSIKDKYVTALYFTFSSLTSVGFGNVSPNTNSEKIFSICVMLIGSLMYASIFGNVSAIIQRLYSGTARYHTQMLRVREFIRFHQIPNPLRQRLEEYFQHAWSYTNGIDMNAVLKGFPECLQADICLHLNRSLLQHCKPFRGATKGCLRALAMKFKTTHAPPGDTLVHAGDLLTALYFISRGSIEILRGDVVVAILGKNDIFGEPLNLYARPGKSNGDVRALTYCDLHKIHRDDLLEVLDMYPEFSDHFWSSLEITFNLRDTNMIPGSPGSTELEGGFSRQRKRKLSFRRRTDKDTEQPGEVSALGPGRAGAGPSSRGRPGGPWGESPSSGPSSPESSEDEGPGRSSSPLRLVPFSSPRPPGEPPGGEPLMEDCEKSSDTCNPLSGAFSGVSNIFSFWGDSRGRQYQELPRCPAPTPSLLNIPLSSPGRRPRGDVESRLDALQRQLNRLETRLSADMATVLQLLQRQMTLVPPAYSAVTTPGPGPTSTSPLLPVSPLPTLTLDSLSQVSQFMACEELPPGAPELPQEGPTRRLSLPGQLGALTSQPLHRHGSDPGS
row,SMILES,"hERG current change (%, negative = inhibition) at 10uM"
1,O=C(c1cccc(C(F)(F)F)c1)C1CCCN(C(=O)CCc2cnccn2)C1 (stereo not drawn),-15.6%
2,CCCn1c2c(c(=N)c3c1CCC3)CCC2.I,7.05%
3,COc1ccc(NC(=O)CSc2nnc(C3CC3)n2C)cc1S(=O)(=O)N1CCOCC1,-0.595%
4,O=C(O)CN1C(=O)C2C3C=CC(C2C1=O)C1C(=O)N(CC(=O)O)C(=O)C31 (stereo not drawn),21.8%
5,CCC1(C)N=C(c2ccc3c(c2)OCO3)CC(c2ccccc2O)N1 (stereo not drawn),2.42%
6,CC1CCCC(C)N1c1ccc(S(=O)(=O)N2CCOCC2)cc1Cl (stereo not drawn),11.5%
7,O=C(Cn1cnc2c(cnn2-c2ccccc2)c1=O)Nc1cc(S(=O)(=O)N2CCOCC2)ccc1Cl,-32.2%
8,CN(C)CCCN(C(=O)c1ccc(S(=O)(=O)N2CCCCCC2)cc1)c1nc2cc3c(cc2s1)OCCO3.Cl,-59.7%
9,Fc1ccc(CNCc2ccco2)cc1,11.5%
10,CCCn1nc(C(=O)NCc2ccc3c(c2)OCO3)c2ccccc2c1=O,1.89%
11,COc1ccc2c(c1OC)C(=O)N(c1nc(SC)n[nH]1)C2=O,18.3%
12,N#C/C(=C/c1ccc(F)cc1)S(=O)(=O)c1ccccc1,21.3%
13,CSCCC(NC(=O)COc1ccccc1)C(=O)N(C)Cc1ccc(Cl)cc1Cl (stereo not drawn),-24.5%
14,NC(=O)c1nsc(C(=O)N(CCCN2CCOCC2)C(C(=O)NC2CCCCC2)c2ccc(Cl)cc2)c1N (stereo not drawn),-42.8%
15,COc1cc(OC)cc(C(=O)NCC(=O)OC2CCCCC2=O)c1 (stereo not drawn),-27.6%
16,Cc1nc(NNC(=O)c2ccccc2)cc(-c2ccccc2)n1,3.7%
17,CC(C)(C)NC(=O)CSc1nc(O)cc(=O)n1-c1ccccc1F,6.39%
18,CCC1=NN2C(=N)/C(=C\c3cccn3-c3c(C)cccc3C)C(=O)N=C2S1,-79.4%
19,Cc1cc(NC(=O)Cn2cnc3c(nnn3-c3cccc(F)c3)c2=O)no1,5.01%

row,SMILES,"hERG current change (%, negative = inhibition) at 10uM"
1,COc1ccc(CNCCc2ccc([N+](=O)[O-])cc2)c(OC)c1OC.O=C(O)C(=O)O,-68.9%
2,Cn1c(=O)c2c(nc(CN3CCN(C(=O)c4ccco4)CC3)n2Cc2ccc(Cl)cc2)n(C)c1=O,-64.8%
3,CS(=O)(=O)N(C(=O)NC(=O)NC1CCS(=O)(=O)C1)C1CCCCC1 (stereo not drawn),4.13%
4,O=C(Nc1ccc(F)cc1F)NC1CCN(S(=O)(=O)c2ccc(F)cc2)CC1,9.78%
5,O=C(O)c1ccc(Nc2cccc(F)c2)c([N+](=O)[O-])c1,17.7%
6,Cc1cccc2sc(N3CCN(C(=O)c4cccs4)CC3)nc12,-9.51%
7,CC(C)c1nc2cc(C(=O)N(C)Cc3ccc(F)cc3)ccc2o1,1.04%
8,O=C(CN1CCN(c2cccc(Cl)c2)CC1)Nc1ccc([N+](=O)[O-])cc1C(=O)Nc1ccccc1F,14.4%
9,CCOC(=O)c1cnc2ccccc2c1Nc1ccc(C(=O)O)cc1.Cl,17.9%
10,C/C(=N\Nc1nc(C(C)(C)C)cs1)c1ccccc1,16.4%
11,Cl.Clc1ccc(CN2C3=NCCCN3c3ccccc32)cc1Cl,-76.3%
12,COCCNC(=S)N1CCC(c2nc(-c3ccc(F)cc3)no2)CC1,-18.9%
13,CC(=O)Nc1ccc(S(=O)(=O)N(C)S(=O)(=O)c2ccc(F)cc2)cc1,-63.3%
14,CCn1c(CN2CCCCCC2=O)nnc1SCc1cnc(-c2ccccc2)s1,-19.3%
15,O=C(COc1ccccc1O)N1CCN(C(=O)c2ccco2)CC1,-24.8%
16,CC(C)Cc1nnc(NC(=O)c2ccc(N3CCCC3=O)cc2)s1,2.3%
17,CC(=O)c1ccc(NC(=O)C(C)Sc2nnc(C3CCCCC3)o2)cc1 (stereo not drawn),-4.84%
18,NNC(=O)c1nc[nH]c1C(=O)Nc1ccccc1,24.1%
19,CC(=O)N1CCC(=NNc2ccc(S(=O)(=O)N3CCOCC3)cc2[N+](=O)[O-])CC1,-18.2%

row,SMILES,"hERG current change (%, negative = inhibition) at 10uM"
1,COc1ccc(CCNC(=O)c2ccc3ccccc3n2)cc1,-5.65%
2,COc1ccc(OCC(O)CN2CCN(Cc3ccc4c(c3)OCO4)CC2)cc1.Cl (stereo not drawn),-47.4%
3,COCCN1C(=O)CC(NNC(=O)c2ccc(S(=O)(=O)N3CCCC3)cc2)C1=O (stereo not drawn),10%
4,O=C(CNC(=O)c1ccccc1)OCCCOC(=O)CNC(=O)c1ccccc1,11.8%
5,COc1cccc(-c2cccc(NC(=O)C3CCN(C4CCC4)CC3)c2)c1,-51.7%
6,CC(=O)Oc1ccc2nc(CN3C(=O)c4ccc([N+](=O)[O-])cc4C3=O)oc(=O)c2c1,10%
7,COc1cccc(C2=NNC(=NCc3ccccc3)SC2)c1,-42.6%
8,CCN1CCN(c2ccc(S(=O)(=O)N3CCOCC3)cc2NC(=O)c2ccc(Cl)s2)CC1,-57.1%
9,CCOC(=O)C1CCN(C(=O)C2CCN(S(=O)(=O)N3CCCC3)CC2)CC1,-64.9%
10,O=C(CN1C(=O)NC2(CCCCC2)C1=O)N1CCN(S(=O)(=O)c2ccc(Cl)s2)CC1,4.79%
11,COc1ccc(/C=N/N2CCN(Cc3ccccc3)CC2)cc1,-2.63%
12,CCOc1ccccc1NC(=O)C1C2CCC3C(CCC21)C3(Cl)Cl (stereo not drawn),-13.4%
13,CSc1nc(N(C)C)c2ccccc2n1,-19%
14,O=C(COC(=O)c1ccc(S(=O)(=O)Nc2ccccc2)cc1)NCC1CCCO1 (stereo not drawn),1.33%
15,COc1ccccc1N1CCN(CC(O)COc2ccc3c(c2)CCC3)CC1.Cl (stereo not drawn),-74.2%
16,Cc1cc(C(=O)N/N=C/c2ccco2)n[nH]1,31.6%
17,CCn1cc(C(=O)N2CC(C)CC(C)C2)c(=O)c2cc(S(=O)(=O)N(C)C)ccc21 (stereo not drawn),-8.98%
18,COc1ccc(NC(=O)c2cc([N+](=O)[O-])ccc2N2CCN(C)CC2)cc1,-43.4%
19,O=C(c1ccco1)N1CCN(Cc2cc(=O)c(OCc3cccc(F)c3)co2)CC1,-76.4%
